Assay [1] can be described thus: A CellTox Green Cytotoxicity Assay to monitor cytotoxicity in HEK293 cells - 32 hour (AID 1224881). Further: nearly all actives have a fitted effect of over 40% in size. The method in brief:
(§1)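 Cells (HEK293, 600/well) and dye reagent are dispensed together. After 5 h at 37 C, 23 nL compound is pinned in. Plates stay at 37 C for 40 h with fluorescence read at 0h, 8h, 16h, 24h, 32h and 40h.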

A short description of assay [2]: A CellTox Green Cytotoxicity Assay to monitor cytotoxicity in HepG2 cells - 0 hour (AID 1224882). Further: nearly all actives have a fitted effect of over 35% in size. In short, it runs like this: (§2)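 Cells and non-lytic dye reagent are dispensed together (600 HepG2 cells/well) and incubated 5 h before DMSO compound transfer. Kinetic fluorescence is then recorded in the same wells during 40 h at 37 C.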
Assay [3] can be described thus: A CellTox Green Cytotoxicity Assay to monitor cytotoxicity in HepG2 cells - 32 hour (AID 1224883). Further: nearly all actives have a fitted effect of over 50% in size. The method in brief:
as §2

Assay [4] is described as follows: A CellTox Green Cytotoxicity Assay to monitor cytotoxicity in HEK293 cells - 8 hour (AID 1224884). Further: nearly all actives have a fitted effect of over 35% in size. The method in brief:
as §1

A short description of assay [5]: qHTS RealTime-Glo MT Cell Viability Assay in HepG2 cells - 16 hour (AID 1224885). Further: nearly all actives have a fitted effect of over 50% in size. The method in brief: (§3)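 Tox21 10K library screened in qHTS format on HepG2 cells carrying RealTime-Glo reagents. Compounds were added after a 5 h preincubation, and the luminescent signal from continuous culture was measured repeatedly during 40 h treatment.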
(qHTS replaces the single test concentration by a dilution series.)

Assay [6] is described as follows: qHTS RealTime-Glo MT Cell Viability Assay in HepG2 cells - 0 hour (AID 1224889). Further: nearly all actives have a fitted effect of over 50% in size. In short, it runs like this: as §3
Assay [7] in a line: A CellTox Green Cytotoxicity Assay to monitor cytotoxicity in HepG2 cells - 8 hour (AID 1224890). Further: nearly all actives have a fitted effect of over 45% in size. The method in brief:
as §2

Assay [8] in a line: qHTS assay to identify small molecule antagonists of the estrogen receptor alpha (ER-alpha) signaling pathway using the BG1 cell line in the presence of 0.1 nM 17-beta-estradiol - cell viability counter screen (AID 1259241). Further: nearly all actives have a fitted effect of over 40% in size. The method in brief: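 The cell line endogenously expresses full-length ER-alpha and carries four EREs driving luciferase. Cells are cultured 5 days hormone-free, treated 22 hr with compounds and 0.1 nM estradiol, then viability is read by fluorescence.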

Assay [9] is described as follows: qHTS assay to identify small molecule antagonists of the androgen receptor (AR) signaling pathway using the MDA cell line in the presence of 0.5 nM R1881 - cell viability counter screen (AID 1259242). Further: nearly all actives have a fitted effect of over 45% in size. In short, it runs like this:
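Steps: plate MDA-kb2 cells, rest 5 hr at 37C without CO2; pin in compounds in DMSO; add R1881 to 0.5 nM final; incubate 16 hr; add CellTiter-Fluor, 30 min; read fluorescence.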

Assay [10] has as its target Androgen receptor (Homo sapiens) (UniProt P10275). Description: qHTS assay to identify small molecule antagonists of the androgen receptor (AR) signaling pathway using the MDA cell line in the presence of 0.5 nM R1881 (AID 1259243). Further: nearly all actives have a fitted effect of over 50% in size. The method in brief: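 Stably transfected MDA-kb2 cells express luciferase from an MMTV promoter bearing both AR and GR response elements. Compounds plus 0.5 nM R1881 (final) were incubated 16 hr at 37C without CO2, then luminescence measured.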

Assay [11] in a line: qHTS assay to identify small molecule HDAC inhibitors - cell viability counter screen (AID 1259365). The method in brief:
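Viability readout: CellTiter-Glo luminescence. Wild-type HCT-116 cells, 2hr compound treatment following overnight attachment at 37 C.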

Assay [12] is described as follows: qHTS assay to identify small molecule agonists of the sonic hedgehog signaling (Shh) pathway - cell viability counter screen (AID 1259366). Further: nearly all actives have a fitted effect of over 50% in size. Further: potency means the concentration at half of the fitted maximal effect. In short, it runs like this: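 Viability measured fluorometrically (CellTiter-Fluor, 1hr, 37C) in 3T3 Gli1-Luc reporter cells after 23hr compound exposure within a 24hr incubation at 37C/5% CO2.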
The nature of assay [13]: qHTS assay to identify small molecule antagonists of the sonic hedgehog signaling (Shh) pathway - cell viability counter screen (AID 1259367). Further: nearly all actives have a fitted effect of over 55% in size. The method in brief:
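Viability was read by CellTiter-Fluor fluorescence in the same wells, reagent added 23 hr into compound treatment and incubated 1 hr at 37C. The 3T3 Gli1-Luc reporter cells (2,000/well) received conditioned medium after compound and ran 24 hr.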

Assay [14] can be described thus: qHTS assay to identify small molecule agonists of the sonic hedgehog signaling (Shh) pathway (AID 1259368; calls by dose curve;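 further: NIH/3T3-derived 3T3Gli1-Luc cells carrying a stable Gli1-driven firefly luciferase reporter; series mostly up to about 92 µM; nearly all actives have a fitted effect of over 15% in size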). The method in brief: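 Cells of a mouse NIH/3T3 clone stably expressing luciferase under the Gli1 transcriptional response element are exposed to test chemicals for 24 hr at 37 C. Pathway activation is detected as a rise in luminescence.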
Assay [15] in a line: qHTS RealTime-Glo MT Cell Viability Assay in HEK293 cells - 24 hour (AID 1224886). In short, it runs like this:
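Luminescence generated by NanoLuc from substrate produced by living HEK293 cells served as the viability signal. Each value reflects the reading at its stated time point during continuous 40 h compound exposure at 37 C.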

The nature of assay [16]: A CellTox Green Cytotoxicity Assay to monitor cytotoxicity in HEK293 cells - 16 hour (AID 1224888). Further: nearly all actives have a fitted effect of over 35% in size. The method in brief:
as §1

A short description of assay [17]: qHTS assay to identify small molecule HDAC inhibitors (AID 1259364).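 Further: wild-type HCT-116 cells with endogenous class I/II HDAC activity; top concentration of the series differs between compounds; nearly all actives have a fitted effect of over 45% in size.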 In short, it runs like this: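 Cells (HCT-116, wild type) are seeded at 1,500 per well, incubated overnight, treated with compound in DMSO for 2 hr, then developed with HDAC-Glo I/II reagent for 30 min at room temperature.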
The nature of assay [18]: qHTS RealTime-Glo MT Cell Viability Assay in HEK293 cells - 8 hour (AID 1224887). The method in brief:
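Real-time viability in HEK293: signal arises when living cells convert a prosubstrate for NanoLuc in the medium, so luminescence tracks viable cell number. Compound (23 nL, DMSO) added 5 h post-seeding; kinetic reads at 0–40 h, 37 C.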

Assay [19] concerns the target Estrogen receptor (Homo sapiens) (UniProt P03372). Description: qHTS assay to identify small molecule antagonists of the estrogen receptor alpha (ER-alpha) signaling pathway using the BG1 cell line in the presence of 0.1 nM 17-beta-estradiol (AID 1259244). Further: nearly all actives have a fitted effect of over 50% in size. In short, it runs like this: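 Antagonist mode: compounds in DMSO are pinned onto VM7Luc4E2 reporter cells, 0.1 nM final 17beta-estradiol is added, and after 22 h at 37C luciferase luminescence is measured with ONE-Glo.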

Experimental findings from PubChem BioAssay (Tox21) are described below.

The structures appear in SMILES notation. A number with no mark means an inactive call. Inconclusive results are not listed. Calls of active or inactive are those of the source. Unless noted, the call rests on the fitted dose curve; in most records, active means well fitted curve in the direction sought with a large enough effect in the repeat runs; inconclusive means weak or mixed curves; inactive means no such curve, though single readings can be large; an effect the other way counts as inactive or inconclusive.
On the % scale 0 is the no-effect control and ±100 the full control effect.

Estrogen receptor (Homo sapiens), sequence (P03372 whole entry, looked up): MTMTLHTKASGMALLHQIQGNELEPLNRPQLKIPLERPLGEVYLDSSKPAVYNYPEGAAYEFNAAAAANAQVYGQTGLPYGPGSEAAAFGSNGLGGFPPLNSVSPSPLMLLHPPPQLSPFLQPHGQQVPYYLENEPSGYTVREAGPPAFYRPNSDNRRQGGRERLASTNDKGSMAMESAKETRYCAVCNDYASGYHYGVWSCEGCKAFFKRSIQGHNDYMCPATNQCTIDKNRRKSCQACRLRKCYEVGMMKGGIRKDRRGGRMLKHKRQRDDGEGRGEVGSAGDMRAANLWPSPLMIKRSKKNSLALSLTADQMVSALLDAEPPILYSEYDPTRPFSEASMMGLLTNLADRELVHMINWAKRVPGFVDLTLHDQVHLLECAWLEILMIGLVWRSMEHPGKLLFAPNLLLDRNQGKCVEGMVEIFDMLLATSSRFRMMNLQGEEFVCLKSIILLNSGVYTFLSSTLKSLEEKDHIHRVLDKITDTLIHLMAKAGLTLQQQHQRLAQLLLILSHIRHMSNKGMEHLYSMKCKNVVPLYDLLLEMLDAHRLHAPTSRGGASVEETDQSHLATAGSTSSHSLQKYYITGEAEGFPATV
Androgen receptor (Homo sapiens), sequence (P10275 whole entry, looked up): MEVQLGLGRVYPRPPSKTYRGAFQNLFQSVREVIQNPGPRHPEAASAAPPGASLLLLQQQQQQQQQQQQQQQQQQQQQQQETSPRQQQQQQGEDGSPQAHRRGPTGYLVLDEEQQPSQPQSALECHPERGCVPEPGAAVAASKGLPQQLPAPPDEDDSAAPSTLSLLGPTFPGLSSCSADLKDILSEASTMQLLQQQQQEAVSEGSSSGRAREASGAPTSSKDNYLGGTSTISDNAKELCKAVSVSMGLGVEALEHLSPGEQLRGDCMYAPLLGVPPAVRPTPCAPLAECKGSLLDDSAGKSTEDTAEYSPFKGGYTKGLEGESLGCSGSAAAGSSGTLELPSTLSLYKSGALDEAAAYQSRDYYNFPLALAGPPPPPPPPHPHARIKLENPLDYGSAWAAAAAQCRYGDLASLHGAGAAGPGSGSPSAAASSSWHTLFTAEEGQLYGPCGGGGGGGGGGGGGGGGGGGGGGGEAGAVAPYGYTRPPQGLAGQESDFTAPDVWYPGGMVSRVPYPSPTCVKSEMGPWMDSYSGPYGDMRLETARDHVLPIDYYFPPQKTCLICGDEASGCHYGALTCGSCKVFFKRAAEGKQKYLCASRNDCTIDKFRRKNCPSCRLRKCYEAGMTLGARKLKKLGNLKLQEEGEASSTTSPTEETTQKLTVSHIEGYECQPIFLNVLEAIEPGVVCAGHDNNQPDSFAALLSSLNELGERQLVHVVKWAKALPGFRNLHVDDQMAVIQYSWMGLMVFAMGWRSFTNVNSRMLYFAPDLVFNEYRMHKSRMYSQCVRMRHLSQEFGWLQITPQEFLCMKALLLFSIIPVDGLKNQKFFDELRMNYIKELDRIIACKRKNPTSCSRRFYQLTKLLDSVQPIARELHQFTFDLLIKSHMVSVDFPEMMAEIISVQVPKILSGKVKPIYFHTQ

On to `Clc1cc2c(cc1Cl)Oc1cc(Cl)c(Cl)cc1O2`, for which the cytotoxicity increase in assay [1] was -34% [at 0.29 µM]; in assay [3] it was 4.82% [at 0.29 µM]; in assay [4], -18.7% [at 0.29 µM]; in assay [7] it was -6.05% [at 0.29 µM]. For the same molecule, in assay [2], the cytotoxicity was -1.33% [at 0.29 µM]. Further, the activity change, negative = cytotoxic in assay [5] is 2.3% [at 0.29 µM]. The activity change, negative = cytotoxicity in [6] was 7.93% [at 0.29 µM]; in [8] it was -0.812% [at 0.349 µM]; in [11], 6.76% [at 0.349 µM]. Also, the viability change, negative = cytotoxic is -3.69% [at 0.349 µM] in [9], -1.46% [at 0.349 µM] in assay [12] and 1.51% [at 0.349 µM] in assay [13]. For the same molecule, in [10], the activity, negative = inhibition was 16.7% [at 0.349 µM]. For the same molecule, in assay [14], the activity change is 0.117% [at 0.349 µM].

For the molecule `Oc1ccc2c3c1O[C@H]1[C@@H](O)C=C[C@H]4[C@@H](C2)NCC[C@@]341`, the Potency result in [1], in assay [3], in assay [4], in assay [5], in assay [15] and in assay [16] was “inactive” in each case. The Potency result in assay [7], in [9] and in assay [17] was “inactive” throughout. The molecule was classed as inactive in assay [2], in [6], in assay [8], in assay [11] and in [14]. In addition, the Potency in assay [12] is 28.1 µM (active).

Regarding `CCC(C)C(C)(COC(N)=O)COC(N)=O` (configuration not stated), the Potency result in assay [1], in assay [3], in assay [4], in [5], in [15] and in [18] was “inactive” throughout. Moreover, the Potency entry in assay [7], in assay [9], in [19], in assay [17], in [12] and in [13] was “inactive” throughout. In addition, the call in assay [2], in assay [6], in assay [8], in [11] and in assay [14] was inactive.

As for `Brc1c(Br)c(Br)c(Br)c(Br)c1Br`, the cytotoxicity increase in [1] was 4.45% [at 6.97 µM]; in assay [3], 0.204% [at 6.97 µM]; in assay [4] it was 12.9% [at 6.97 µM]; in assay [7], -4.76% [at 6.97 µM]. In assay [2], the cytotoxicity was 0.332% [at 6.97 µM]. Also, the activity change, negative = cytotoxic in [5] was -8.35% [at 6.97 µM]. Besides, the activity change in assay [16] was 4.52% [at 6.97 µM, stronger effect = higher value]. For the same molecule, the activity change, negative = cytotoxicity was 0.505% [at 6.97 µM] in assay [6], -4.2% [at 8.39 µM] in [8] and 1.6% [at 8.39 µM] in [11]. The viability change, negative = cytotoxic in assay [9] is 7.8% [at 8.39 µM]; in assay [12], 2.28% [at 8.39 µM]; in [13] it was 1.61% [at 8.39 µM]. In addition, the activity change, negative = inhibition in assay [19] was 3.5% [at 8.39 µM].

As for `O=C(O)C(Cl)Br` (configuration not stated), the Potency entry in [1], in assay [3], in assay [4], in assay [5], in assay [18] and in assay [16] was “inactive” each time. Further, the Potency result in assay [7], in assay [9], in assay [12] and in [13] was “inactive” throughout. Further, the molecule was called inactive in assay [2], in [6], in assay [8], in assay [11] and in assay [14].

Take `ClCOCCl`: the Potency entry in [1], in [3], in assay [4], in assay [5], in [15] and in assay [18] was “inactive” each time. Moreover, the Potency entry in assay [7], in assay [9], in assay [19], in assay [12] and in [13] was “inactive” throughout. In addition, the molecule was called inactive in assay [2], in assay [6], in [8], in [11] and in assay [14].

Consider `O=S1(=O)OCCO1`, for which the Potency entry in assay [1], in assay [3], in assay [4], in assay [15], in assay [18] and in assay [16] was “inactive” throughout. Besides, the Potency entry in assay [7], in assay [9], in assay [10], in assay [17], in assay [12] and in assay [13] was “inactive” in each case. Besides, the call in assay [2], in assay [6], in assay [8] and in assay [11] was inactive.

Take `CCCCCCCCSC(=O)Oc1cc(Cl)nnc1-c1ccccc1`: the Potency result in assay [1], in [3], in [4], in assay [5], in assay [15] and in assay [16] was “inactive” throughout. The Potency entry in [7], in assay [9], in [19], in assay [17], in assay [12] and in assay [13] was “inactive” in each case. Further, the call in assay [2], in assay [6], in assay [8], in [11] and in assay [14] was inactive.

Regarding `CC(C)(O)C(Cl)(Cl)Cl`, the Potency entry in assay [1], in [3], in assay [4], in [15], in [18] and in assay [16] was “inactive” throughout. The Potency result in [7], in [9], in assay [19], in assay [17], in assay [12] and in assay [13] was “inactive” throughout. Besides, the call in assay [2], in assay [6], in assay [8], in assay [11] and in assay [14] was inactive.

For the molecule `CC(C)(C)c1cc(O)ccc1O`, the Potency entry in assay [1], in [3], in assay [4], in assay [5], in assay [18] and in [16] was “inactive” in each case. Moreover, the Potency entry in assay [7], in [9], in assay [19], in assay [17], in assay [12] and in assay [13] was “inactive” throughout. Moreover, the result in assay [2], in assay [6], in assay [8], in assay [11] and in assay [14] was inactive.

Consider `CN(C)C1CCCCC1`, for which the Potency entry in [1], in assay [3], in [4], in assay [5], in assay [18] and in [16] was “inactive” each time. Also, the Potency entry in [7], in assay [9], in assay [19], in assay [12] and in [13] was “inactive” each time. Further, the result in assay [2], in [6], in assay [8], in assay [11] and in assay [14] was inactive.

On to `CS(=O)(=O)c1ccc(C(=O)C2C(=O)CCCC2=O)c(Cl)c1COCC(F)(F)F`, for which the Potency entry in [1], in [3], in assay [4], in assay [5], in assay [15] and in [18] was “inactive” each time. Also, the Potency entry in assay [7], in [9], in [19], in [12] and in assay [13] was “inactive” throughout. For the same molecule, the molecule was called inactive in assay [2], in [6], in assay [8], in [11] and in assay [14].

Turning to `Cn1c(CCCC(=O)O)nc2cc(N(CCCl)CCCl)ccc21`, the Potency result in assay [1], in [3], in assay [4], in [5], in assay [15] and in [16] was “inactive” in each case. Moreover, the Potency result in assay [7], in assay [9], in assay [19], in [17], in [12] and in assay [13] was “inactive” throughout. Moreover, the outcome in [2], in assay [6], in assay [8], in [11] and in [14] was inactive.
